TDP1 cell CPT: qHTS for Inhibitors of human tyrosyl-DNA phosphodiesterase 1 (TDP1): qHTS in cells in presence of CPT; AID 686979, 2013; chicken DT40 Tdp1-/-;hTDP1 cells + 20 nM CPT, ATP luminescence, 48 h; Potency, µM (series often up to 46.2 µM), for inactives: at the top dose activity change, negative = growth inhibition, actives largely listed as inhibitors; hit rate 12% among 420,000; also: potency is read from the fitted curve at half-maximal effect; nearly all actives have a fitted effect of over 55% in size
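Chicken DT40 Tdp1-/- cells stably complemented with human TDP1 were seeded at 400 cells/well in medium containing 20 nM camptothecin, exposed to pin-transferred compounds, and grown at 37 °C for at least 48 hr. Viability was read as ATP luminescence.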
ELG1 DNA repair: qHTS screen for small molecules that inhibit ELG1-dependent DNA repair in human embryonic kidney (HEK293T) cells expressing luciferase-tagged ELG1; HEK293T ELG1-luciferase reporter, luminescence, 16 h; DNA damage induced by 5-fluorouridine; Potency, µM (series often up to 46.1 µM), for inactives: at the highest dose activity change, negative = inhibition, usual class: inhibitors; hit rate 2.3% among 330,000; AID 504467, 2011; also: potency is read from the fitted curve at half-maximal effect; nearly all actives have a fitted effect of over 55% in size
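Luminescence from the luciferase reporter, measured 30 min after ONE-Glo reagent at room temperature, was the read-out. Beforehand, 2,000 cells per well were exposed for 16 hr at 37 °C to 5-fluorouridine together with compound or vehicle.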
IL1B secr inh: qHTS for Inhibitors of Inflammasome Signaling: IL-1-beta AlphaLISA Primary Screen; AID 743279, 2014; activity change, % at 57.5 µM; THP-1 LPS/ATP IL-1B secretion, AlphaLISA, 16 h; active compounds read low; hit rate 4.7% among 360,000; in the data active = activity change below about -50%; inconclusive = mostly about -30% to -49%
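Secreted IL-1B measured by AlphaLISA bead assay after 16 h compound exposure of THP-1 cells; compounds (final up to 57.5 uM) added 1 h before LPS (250 ng/mL) and ATP (1.25 mM) stimulation; lower signal means less secretion.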
TDP1 inh: qHTS Assay for Inhibitors of Tyrosyl-DNA Phosphodiesterase (TDP1) | Tyrosyl-DNA phosphodiesterase 1 (Homo sapiens), Q9NUW8 | recombinant TDP1, AlphaScreen DNA substrate cleavage | Potency, µM (doses to about 130 µM), inactives show at the highest dose activity change, negative = inhibition, most hits filed as inhibitors | hit rate 0.28% among 350,000; also: potency is read from the fitted curve at half-maximal effect; nearly all actives have a fitted effect of over 40% in size
Target sequence (Q9NUW8 whole entry, looked up): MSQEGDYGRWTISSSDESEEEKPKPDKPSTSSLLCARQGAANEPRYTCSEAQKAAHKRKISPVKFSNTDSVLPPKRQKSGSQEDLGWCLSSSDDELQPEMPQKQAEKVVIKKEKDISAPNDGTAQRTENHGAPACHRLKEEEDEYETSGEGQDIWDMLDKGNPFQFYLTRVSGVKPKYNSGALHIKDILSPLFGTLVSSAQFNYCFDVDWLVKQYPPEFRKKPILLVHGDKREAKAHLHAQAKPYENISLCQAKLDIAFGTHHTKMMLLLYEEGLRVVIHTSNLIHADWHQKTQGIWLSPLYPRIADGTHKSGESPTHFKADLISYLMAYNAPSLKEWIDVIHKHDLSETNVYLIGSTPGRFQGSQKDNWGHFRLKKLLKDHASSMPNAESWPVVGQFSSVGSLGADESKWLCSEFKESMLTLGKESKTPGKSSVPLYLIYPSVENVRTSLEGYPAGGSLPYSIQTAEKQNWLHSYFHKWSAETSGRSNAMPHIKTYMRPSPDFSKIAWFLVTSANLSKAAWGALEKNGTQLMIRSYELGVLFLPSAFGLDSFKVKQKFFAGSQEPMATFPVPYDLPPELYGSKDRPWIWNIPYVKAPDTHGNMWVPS
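Recombinant E. coli-expressed Tdp1 (1 nM) preincubated with compound 15 min at RT, then 5'-biotin/3'-phosphotyrosine-FITC DNA substrate (15 nM) added for 5 min. AlphaScreen beads (10 ug/ml) added, 10 min RT; tyrosine-FITC cleavage read as signal loss.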
Giardia killer: Small Molecules that selectively kill Giardia lamblia: qHTS; Giardia lamblia trophozoite viability; activity change, % at 7.66 µM, hits read low; hit rate 0.15% among 340,000; in the data active = activity change below about -80%; inconclusive = between about -30% and that limit;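 also: parasites exposed to compound for two days anaerobically before the ATP read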
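Giardia trophozoites, 100 cells per well, were exposed to compounds for 48 hrs at 37 deg C under anaerobic conditions; viability was then read as ATP content by bioluminescence after 15-30 min at room temperature.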
TDP1 cell noCPT: qHTS for Inhibitors of human tyrosyl-DNA phosphodiesterase 1 (TDP1): qHTS in cells in absence of CPT; Potency, µM (top dose mostly 46.2 µM), without a hit: top-dose activity change, negative = growth inhibition, hits mostly inhibitors; DT40 Tdp1-/- hTDP1 cells, no CPT, ATP luminescence, 48 h; hit rate 15% among 420,000; AID 686978, 2013; also: potency is read from the fitted curve at half-maximal effect; nearly all actives have a fitted effect of over 55% in size
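DT40 Tdp1-/-;hTDP1 cells, no CPT (DMSO vehicle only), 400 cells/well; compounds pin-transferred; ≥48 hr, 37 °C; CellTiter-Glo 30 min RT dark, luminescence read.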
An asterisk follows results filed as active; ? = inconclusive; . = no result shown; [ ] = remark or other dose. Rows were chosen to be rich in hits. Some 19% of all compounds tested hit in one or more screens of this group. Unless noted, calls follow the shape of the dose curve; as a rule, active = well fitted curve in the direction sought with a large enough effect; inconclusive = small, poorly fitted or top-dose-only effect, or another doubt; inactive = no such curve, though single readings can be large; an effect the other way counts as inactive or inconclusive. % is scaled to controls: 0 for no effect and ±100 for the full control effect.

SMILES	TDP1 cell CPT	ELG1 DNA repair	IL1B secr inh	TDP1 inh	Giardia killer	TDP1 cell noCPT
N#Cc1cc2c(nc1SC1CCCCC1O)CCCC2 (configuration not stated)	-8%	15%	32	3%	3	-25%
COc1ccc(OC)c(C(=O)/C=C/c2cccnc2)c1	?	?	-98*	15%	16	12µM*
CC1CCC(NC(=O)COC(=O)CNC(=O)c2ccc3ccccc3c2)CC1 (configuration not stated)	-9%	?	12	-1%	27	-20%
CCOC(=O)c1c(C)nc2sc3c(=O)n(-c4ccc(OC)cc4)nnc3c2c1-c1ccc(OC)cc1	?	?	10	8%	19	?
CC(C)(C)NC(=S)N/N=C\c1ccc(-c2ccc([N+](=O)[O-])cc2)o1	9.2µM*	21µM*	.	.	-28	9.2µM*
COCCn1nnnc1C(c1cc2cc(C)ccc2[nH]c1=O)N1CCCCCC1 (configuration not stated)	-11%	-2%	-25	-2%	-7	-15%
c1ccc(N=Nc2ccc3cccccc2-3)cc1	-27%	.	-93*	.	?	?
Cc1ccc(-n2c3nc(=O)[nH]c(=O)c-3cc3cc([N+](=O)[O-])ccc32)cc1C	0.58µM*	?	0	-1%	0	1.3µM*
CC(=O)N1c2ccc(S(=O)(=O)N3CCCC(C(=O)Nc4ccc(F)cc4)C3)cc2CC1C (configuration not stated)	?	?	-5	.	12	23µM*
CCOC(=O)c1cc(-c2ccccc2)n(CC2CC(c3ccc(OC)cc3)=NO2)n1 (configuration not stated)	23µM*	?	2	.	?	23µM*
O=C(OCCOc1cccc(Cl)c1)c1cc(S(=O)(=O)N2CCCCC2)ccc1N1CCOCC1	15µM*	5.2µM*	-14	.	-3	8.2µM*
Cc1ccc(CNC(=O)c2cn(C3CCCCC3)c(=O)c3c2c2ccccc2n3C)o1	12µM*	?	-86*	2%	-20	16µM*
COCCn1cnnc1SCC(=O)Nc1cccc(S(=O)(=O)N(C)c2ccccc2)c1	6%	3%	11	1%	4	-7%
Cc1ccc(NS(=O)(=O)c2ccc(C(=O)NCc3ccc(S(N)(=O)=O)cc3)cc2)cc1	?	-29%	-9	1%	3	?
S=C(NCCc1ccc(Cl)cc1)NC1CCCC1	?	-16%	3	-3%	3	?
Cc1cccc(C)c1NC(=O)C1(C)CSCC(=O)N1Cc1cccc(F)c1 (configuration not stated)	13%	.	-20	.	.	-14%
CCCCC/C=C\C/C=C\C/C=C\CCCCCCC(=O)NCCc1ccc(O)c(O)c1	.	.	.	4%	.	.
CCN(CC(=O)Nc1ccccc1C(F)(F)F)C(=O)c1ccc2[nH]c3c(c2c1)CC(C)CC3 (configuration not stated)	?	?	-62*	.	-11	18µM*
Cc1ccc2nc(-c3ccc(NC(=O)CN4C(=O)NC(C)(c5ccc(OC(F)F)cc5)C4=O)cc3)sc2c1 (configuration not stated)	15µM*	?	-5	-3%	0	23µM*
CN1CCN(C(=O)c2cnn(-c3cccc(F)c3)c2C2CCN(C(=O)OC(C)(C)C)CC2)CC1	5%	.	.	5%	.	-8%
COc1ccccc1N1CCN(C(=O)CN(C)S(=O)(=O)c2cc(C)ccc2OC)CC1	-13%	-30%	-13	0%	?	-22%
CCOc1ccc(CCNC(=O)Cn2ccc3ccccc3c2=O)cc1OCC	-2%	14%	-5	0%	-2	3%
CCOC(=O)Cc1csc(NC(=O)c2ccc(NC(C)=O)cc2)n1	-13%	12%	0	0%	-4	-9%
Cc1cccc(C)c1NC(=O)C1c2cccc[n+]2CC(=O)N1Cc1cccs1 (configuration not stated)	?	?	-1	5%	-15	?
CCC1=NN(C(=O)c2ccc(Cl)cc2)C(O)(c2ccccc2)C1 (configuration not stated)	23µM*	-18%	-8	2%	-22	?
SMILES	TDP1 cell CPT	ELG1 DNA repair	IL1B secr inh	TDP1 inh	Giardia killer	TDP1 cell noCPT
CCOC(=O)C1CCN(C2=C(NS(=O)(=O)c3ccc(Br)cc3)C(=O)c3ccccc3C2=O)CC1	?	-3%	12	13%	?	?
O[C@H]1CN(Cc2cccs2)[C@@H](c2ccccc2)C[C@@H]1n1cc(C2CC2)nn1	-7%	.	34	.	.	10%
Cc1ccc(Cl)cc1	.	.	.	10%	.	.
COc1cc(NC(=O)CC2C(=O)N(c3ccccc3)C(=O)N2Cc2ccc(F)cc2)cc(OC)c1 (configuration not stated)	13µM*	.	.	-3%	.	15µM*
O=C(Nc1ccc(S(=O)(=O)N2CCCCC2c2cccnc2)cc1)c1ccc(Br)cc1 (configuration not stated)	16µM*	.	.	9%	.	9.2µM*
CCOc1cccc2sc(Nc3nc4ccc(NC(C)=O)cc4s3)nc12	18µM*	?	?	-3%	-28	?
COc1ccc(/C=C/C(=O)Nc2ccccc2C(=O)NCC(c2ccc(OC)cc2)N(C)C)cc1 (configuration not stated)	18µM*	?	-78*	17%	10	23µM*
CC1(C)CC(=O)c2sc(NC(=O)CCS(=O)(=O)c3ccccc3)nc2C1	3.3µM*	?	-82*	10%	1	5.8µM*
COC(=O)c1cccc2c1NC(=O)C2=O	-3%	5%	17	3%	-29	21µM*
O=C(COc1ccc(Br)cc1)N1CCN(c2ccccc2)CC1	?	?	-8	-6%	7	?
CCc1ccc(CN2CCN(C(=O)c3ccco3)CC2)cc1	?	-1%	?	.	-13	-17%
Cc1ccc(S[C@@H](CCN2CC[C@H](O)CCC2=O)c2ccccc2)cc1	11%	1%	5	.	-19	-11%
COCCn1c(=NC(=O)CSCC(=O)N2CCOCC2)sc2cc(C)ccc21	-6%	?	-2	3%	6	?
CCC(=O)Nc1ccc(S(=O)(=O)N2CCOCC2)cc1	-8%	4%	23	5%	-10	-7%
COc1ccc(NC(=O)C2Cc3c(-c4ccco4)ccnc3O2)cc1OC (configuration not stated)	23µM*	.	-2	.	.	?
COc1ccc(CN2C[C@@H](CO)O[C@@H](n3cnc4c(N5CCN(CCO)CC5)ncnc43)C2)cc1	?	.	0	.	.	-24%
O=C(O)c1ccc([N+](=O)[O-])cc1-c1cc([N+](=O)[O-])ccc1C(=O)O	5%	.	21	.	-2	-24%

High-throughput results: PubChem BioAssay, National Center for Advancing Translational Sciences (NCATS)
